Source: the supplement of paper PMC6411743
± gives the standard deviation of the averaged measurements. The full data set covers some 6,200 targets. This sample favours those with the largest changes.

Compound: Nc1ncnc2c1ncn2[C@@H]1O[C@H](COP(=O)(O)OP(=O)(O)NP(=O)(O)O)[C@@H](O)[C@H]1O [adenylyl imidodiphosphate]
Test: NP40-soluble protein abundance relative to vehicle (solubility fold change) (ratio); higher = more soluble protein in presence of AMP-PNP
Procedure, shortened: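 Crude Jurkat lysate, prepared by Dounce homogenisation, was exposed to eight concentrations from 0.1 to 10 mM for 10 min at room temperature and then 3 min at 37 °C. Solubilisation used 0.8% NP40 with benzonase for 60 min at 4 °C, followed by ultracentrifugation and TMT labelling of the supernatant for LC-MS/MS. After vsn normalisation of intensities, each value is the fold change against the detergent-processed vehicle within each replicate, across three independent experiments.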

Chain of UniProt P38935 (P38935 whole entry): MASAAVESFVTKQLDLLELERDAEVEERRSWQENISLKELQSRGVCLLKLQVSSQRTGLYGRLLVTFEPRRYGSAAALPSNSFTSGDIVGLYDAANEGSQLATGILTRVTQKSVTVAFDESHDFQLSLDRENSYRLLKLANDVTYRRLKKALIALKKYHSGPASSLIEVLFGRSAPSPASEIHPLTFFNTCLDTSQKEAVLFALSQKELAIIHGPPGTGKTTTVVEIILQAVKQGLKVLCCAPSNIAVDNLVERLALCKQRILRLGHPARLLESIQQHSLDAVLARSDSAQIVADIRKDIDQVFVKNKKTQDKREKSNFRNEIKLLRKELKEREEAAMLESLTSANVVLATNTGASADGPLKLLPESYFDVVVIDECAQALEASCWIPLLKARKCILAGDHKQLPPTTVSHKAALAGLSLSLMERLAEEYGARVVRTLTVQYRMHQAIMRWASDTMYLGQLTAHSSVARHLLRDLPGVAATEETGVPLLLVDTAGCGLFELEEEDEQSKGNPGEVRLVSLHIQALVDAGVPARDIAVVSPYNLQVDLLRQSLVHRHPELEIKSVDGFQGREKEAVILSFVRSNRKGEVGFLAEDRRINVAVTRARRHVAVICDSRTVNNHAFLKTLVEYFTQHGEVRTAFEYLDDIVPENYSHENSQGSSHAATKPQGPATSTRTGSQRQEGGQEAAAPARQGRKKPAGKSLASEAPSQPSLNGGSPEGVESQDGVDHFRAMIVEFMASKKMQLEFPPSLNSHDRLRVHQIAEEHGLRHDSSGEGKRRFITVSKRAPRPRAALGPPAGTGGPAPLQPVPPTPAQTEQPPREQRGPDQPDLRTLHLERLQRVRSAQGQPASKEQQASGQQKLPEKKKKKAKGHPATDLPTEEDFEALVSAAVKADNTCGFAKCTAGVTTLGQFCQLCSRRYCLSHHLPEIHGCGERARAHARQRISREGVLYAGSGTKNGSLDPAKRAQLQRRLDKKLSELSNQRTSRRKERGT
Chain of UniProt P38159 (P38159 whole entry): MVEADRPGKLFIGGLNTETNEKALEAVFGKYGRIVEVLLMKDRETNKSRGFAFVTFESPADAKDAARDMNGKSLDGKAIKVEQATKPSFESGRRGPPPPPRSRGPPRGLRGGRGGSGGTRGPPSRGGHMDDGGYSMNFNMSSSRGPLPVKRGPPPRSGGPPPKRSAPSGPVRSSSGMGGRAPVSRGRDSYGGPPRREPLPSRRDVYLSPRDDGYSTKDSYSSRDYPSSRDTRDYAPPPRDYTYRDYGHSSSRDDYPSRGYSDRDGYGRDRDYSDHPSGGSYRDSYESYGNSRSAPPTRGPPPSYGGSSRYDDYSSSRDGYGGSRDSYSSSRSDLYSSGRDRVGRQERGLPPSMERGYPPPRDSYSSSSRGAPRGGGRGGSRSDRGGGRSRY
Chain of UniProt Q0VDF9 (Q0VDF9 whole entry): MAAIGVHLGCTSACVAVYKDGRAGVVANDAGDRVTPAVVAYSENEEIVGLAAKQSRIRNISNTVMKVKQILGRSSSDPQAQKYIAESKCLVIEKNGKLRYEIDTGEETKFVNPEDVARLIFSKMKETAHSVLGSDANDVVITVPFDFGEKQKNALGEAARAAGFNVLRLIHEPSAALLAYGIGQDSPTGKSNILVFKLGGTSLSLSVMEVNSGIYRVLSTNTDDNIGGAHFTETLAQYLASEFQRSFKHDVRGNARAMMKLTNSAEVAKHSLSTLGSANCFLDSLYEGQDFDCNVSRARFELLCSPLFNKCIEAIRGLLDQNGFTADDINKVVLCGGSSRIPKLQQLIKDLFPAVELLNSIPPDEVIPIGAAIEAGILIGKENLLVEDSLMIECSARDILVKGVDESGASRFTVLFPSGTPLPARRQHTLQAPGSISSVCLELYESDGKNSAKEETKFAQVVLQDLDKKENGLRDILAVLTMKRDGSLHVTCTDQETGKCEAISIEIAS
Chain of UniProt P98082 (P98082 whole entry): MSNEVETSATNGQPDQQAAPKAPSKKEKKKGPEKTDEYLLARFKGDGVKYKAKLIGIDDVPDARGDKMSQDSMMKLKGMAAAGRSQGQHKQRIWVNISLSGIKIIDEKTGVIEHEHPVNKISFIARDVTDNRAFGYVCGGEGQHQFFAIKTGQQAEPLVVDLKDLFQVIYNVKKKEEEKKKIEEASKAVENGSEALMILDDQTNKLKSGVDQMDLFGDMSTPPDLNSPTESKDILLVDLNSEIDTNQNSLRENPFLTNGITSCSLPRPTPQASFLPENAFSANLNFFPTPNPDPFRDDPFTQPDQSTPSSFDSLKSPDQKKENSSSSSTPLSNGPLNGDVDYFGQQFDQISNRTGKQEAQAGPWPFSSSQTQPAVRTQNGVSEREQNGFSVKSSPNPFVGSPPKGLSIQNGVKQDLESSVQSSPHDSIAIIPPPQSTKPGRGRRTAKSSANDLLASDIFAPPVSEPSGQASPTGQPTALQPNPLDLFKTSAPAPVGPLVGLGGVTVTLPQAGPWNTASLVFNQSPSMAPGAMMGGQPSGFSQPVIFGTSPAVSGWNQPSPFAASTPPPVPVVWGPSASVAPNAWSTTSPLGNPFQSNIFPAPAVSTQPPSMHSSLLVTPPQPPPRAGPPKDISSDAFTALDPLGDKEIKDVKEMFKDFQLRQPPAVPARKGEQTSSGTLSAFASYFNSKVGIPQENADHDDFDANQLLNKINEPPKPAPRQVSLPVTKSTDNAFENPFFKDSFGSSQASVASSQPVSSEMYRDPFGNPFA
Chain of UniProt P51659 (P51659 whole entry): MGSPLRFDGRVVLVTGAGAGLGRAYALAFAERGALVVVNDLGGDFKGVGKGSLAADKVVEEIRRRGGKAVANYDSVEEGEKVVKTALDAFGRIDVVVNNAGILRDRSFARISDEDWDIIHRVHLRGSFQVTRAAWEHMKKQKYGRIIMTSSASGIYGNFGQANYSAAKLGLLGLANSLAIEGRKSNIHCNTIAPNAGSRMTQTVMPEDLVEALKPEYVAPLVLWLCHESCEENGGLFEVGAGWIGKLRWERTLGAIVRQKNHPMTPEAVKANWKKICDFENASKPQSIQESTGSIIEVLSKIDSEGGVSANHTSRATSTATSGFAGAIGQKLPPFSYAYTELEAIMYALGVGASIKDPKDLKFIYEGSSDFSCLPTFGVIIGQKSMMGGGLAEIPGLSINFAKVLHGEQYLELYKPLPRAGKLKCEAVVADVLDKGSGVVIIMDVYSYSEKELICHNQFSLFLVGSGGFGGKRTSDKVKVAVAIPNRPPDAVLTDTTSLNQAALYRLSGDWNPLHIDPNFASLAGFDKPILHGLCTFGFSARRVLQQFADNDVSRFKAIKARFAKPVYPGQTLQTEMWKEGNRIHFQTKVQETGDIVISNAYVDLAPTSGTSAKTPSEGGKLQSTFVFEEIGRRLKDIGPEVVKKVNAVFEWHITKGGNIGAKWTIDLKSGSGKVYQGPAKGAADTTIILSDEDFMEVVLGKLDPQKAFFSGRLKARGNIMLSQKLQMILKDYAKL
Chain of UniProt P22087 (P22087 whole entry): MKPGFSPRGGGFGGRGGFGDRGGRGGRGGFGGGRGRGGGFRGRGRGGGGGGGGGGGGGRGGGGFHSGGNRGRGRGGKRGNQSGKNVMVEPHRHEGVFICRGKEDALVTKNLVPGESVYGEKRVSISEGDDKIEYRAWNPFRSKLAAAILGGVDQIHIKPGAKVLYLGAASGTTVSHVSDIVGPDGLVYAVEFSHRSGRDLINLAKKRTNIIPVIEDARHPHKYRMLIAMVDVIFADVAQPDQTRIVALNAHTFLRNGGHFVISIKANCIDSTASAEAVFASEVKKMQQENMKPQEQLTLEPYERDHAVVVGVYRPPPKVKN
Chain of UniProt O95630 (O95630 whole entry): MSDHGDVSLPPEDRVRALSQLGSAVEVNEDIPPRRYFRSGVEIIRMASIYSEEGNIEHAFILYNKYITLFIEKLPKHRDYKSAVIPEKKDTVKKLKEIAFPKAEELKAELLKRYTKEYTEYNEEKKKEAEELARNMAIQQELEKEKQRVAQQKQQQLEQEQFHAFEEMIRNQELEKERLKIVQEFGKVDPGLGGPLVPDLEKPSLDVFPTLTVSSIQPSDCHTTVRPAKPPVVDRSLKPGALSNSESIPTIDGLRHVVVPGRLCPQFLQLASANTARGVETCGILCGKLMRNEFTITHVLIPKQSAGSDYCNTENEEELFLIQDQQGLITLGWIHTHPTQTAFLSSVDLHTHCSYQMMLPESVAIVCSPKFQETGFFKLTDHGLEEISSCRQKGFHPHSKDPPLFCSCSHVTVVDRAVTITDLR
Chain of UniProt P52756 (P52756 whole entry): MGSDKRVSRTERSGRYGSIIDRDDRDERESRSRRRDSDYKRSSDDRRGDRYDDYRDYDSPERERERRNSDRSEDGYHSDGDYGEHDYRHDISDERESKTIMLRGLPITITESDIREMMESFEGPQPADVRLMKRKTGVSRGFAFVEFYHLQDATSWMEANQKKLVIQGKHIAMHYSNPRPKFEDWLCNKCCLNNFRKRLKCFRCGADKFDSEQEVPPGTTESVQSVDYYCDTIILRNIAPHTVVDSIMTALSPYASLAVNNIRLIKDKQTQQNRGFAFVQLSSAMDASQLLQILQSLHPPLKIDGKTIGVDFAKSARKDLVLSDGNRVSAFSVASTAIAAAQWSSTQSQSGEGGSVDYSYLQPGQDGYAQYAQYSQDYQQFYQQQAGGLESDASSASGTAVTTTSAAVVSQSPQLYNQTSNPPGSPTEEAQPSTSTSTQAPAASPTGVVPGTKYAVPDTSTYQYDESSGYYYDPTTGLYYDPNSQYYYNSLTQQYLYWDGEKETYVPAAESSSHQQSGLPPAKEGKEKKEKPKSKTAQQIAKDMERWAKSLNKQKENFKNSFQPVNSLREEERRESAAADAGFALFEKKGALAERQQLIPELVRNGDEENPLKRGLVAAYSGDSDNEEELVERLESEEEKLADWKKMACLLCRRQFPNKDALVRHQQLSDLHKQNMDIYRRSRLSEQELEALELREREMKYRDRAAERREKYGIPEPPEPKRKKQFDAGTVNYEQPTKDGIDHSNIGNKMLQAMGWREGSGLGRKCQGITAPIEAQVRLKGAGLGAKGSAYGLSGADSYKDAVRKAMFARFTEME

Target	NP40-soluble protein abundance (concentration: 1mM)	NP40-soluble protein abundance (concentration: 2mM)	NP40-soluble protein abundance (concentration: 4mM)	NP40-soluble protein abundance (concentration: 6mM)	NP40-soluble protein abundance (concentration: 8mM)	NP40-soluble protein abundance (concentration: 10mM)
UniProt Q13105|Q13105-2|Q13105-3	1.01 ± 0.06	1.011 ± 0.0042	1.03 ± 0.028	1.04 ± 0.057	1.04 ± 0.051	1.07 ± 0.072
UniProt Q10589|Q10589-2	1.0272 ± 0.00052	1.04 ± 0.011	1.03 ± 0.025	1.03 ± 0.028	1.05 ± 0.056	1.04 ± 0.048
WDHD1 (UniProt O75717)	1.01 ± 0.021	0.996 ± 0.012	0.99 ± 0.015	0.963 ± 0.036	0.953 ± 0.016	0.937 ± 0.014
UniProt P60866|P60866-2	0.932 ± 0.061	0.906 ± 0.058	0.883 ± 0.13	0.91 ± 0.04	0.889 ± 0.043	0.929 ± 0.13
UniProt P38159|P38159-2	1.12 ± 0.09	1.34 ± 0.094	1.34 ± 0.037	1.53 ± 0.16	1.58 ± 0.19	1.82 ± 0.16
THOP1 (UniProt P52888)	0.938 ± 0.036	0.884 ± 0.095	0.924 ± 0.021	0.944 ± 0.034	0.942 ± 0.041	0.921 ± 0.028
UniProt P16383|P16383-2	1.05 ± 0.038	1.09 ± 0.044	1.101 ± 0.0092	1.08 ± 0.03	1.07 ± 0.033	1.097 ± 0.0024
METAP1 (UniProt P53582)	1.05 ± 0.046	1.06 ± 0.081	1.16 ± 0.071	1.31 ± 0.046	1.37 ± 0.061	1.38 ± 0.074
UniProt P13807|P13807-2	0.947 ± 0.11	0.922 ± 0.065	0.895 ± 0.096	0.867 ± 0.14	0.876 ± 0.098	0.863 ± 0.16
FOXK1 (UniProt P85037)	0.999 ± 0.044	1.06 ± 0.086	1.01 ± 0.014	0.987 ± 0.015	0.9378 ± 0.0057	1.01 ± 0.02
UQCRB (UniProt P14927)	0.9813 ± 0.003	1.07 ± 0.082	0.954 ± 0.025	0.969 ± 0.018	0.935 ± 0.0015	0.933 ± 0.023
UniProt Q06787|Q06787-3|Q06787-5|Q06787-8|Q06787-9|Q06787-7	1.05 ± 0.04	1.11 ± 0.013	1.1 ± 0.02	1.22 ± 0.066	1.24 ± 0.016	1.36 ± 0.02
UniProt P98082|P98082-2|P98082-3	1.016 ± 0.0042	1.03 ± 0.042	1.042 ± 0.0097	1.016 ± 0.004	1.017 ± 0.0048	1.035 ± 0.0064
UniProt P28331|P28331-2	0.972 ± 0.037	0.935 ± 0.081	0.954 ± 0.059	0.949 ± 0.055	0.938 ± 0.037	0.942 ± 0.086
UniProt P61289|P61289-2	0.983 ± 0.064	0.955 ± 0.12	0.808 ± 0.23	0.886 ± 0.17	0.999 ± 0.037	0.968 ± 0.1
UniProt O75475|V9GYT7	1.08 ± 0.028	1.21 ± 0.042	1.24 ± 0.056	1.34 ± 0.057	1.34 ± 0.024	1.37 ± 0.023
ARG2 (UniProt P78540)	0.983 ± 0.026	1.02 ± 0.033	1.02 ± 0.033	1.01 ± 0.027	0.997 ± 0.019	0.985 ± 0.038
UniProt P52824|H0YA20	0.978 ± 0.0098	0.979 ± 0.023	0.955 ± 0.028	0.99 ± 0.025	0.96 ± 0.039	0.986 ± 0.03
FASN (UniProt P49327)	0.959 ± 0.021	0.874 ± 0.091	0.941 ± 0.026	0.913 ± 0.026	0.917 ± 0.035	0.896 ± 0.036
FARS2 (UniProt O95363)	0.9733 ± 0.0048	0.856 ± 0.13	0.943 ± 0.01	0.9111 ± 0.0032	0.919 ± 0.033	0.876 ± 0.029
AKT2 (UniProt P31751)	0.974 ± 0.025	0.95 ± 0.043	0.969 ± 0.034	0.947 ± 0.031	0.969 ± 0.017	0.96 ± 0.044
UniProt O75822|O75822-2	0.876 ± 0.042	0.941 ± 0.07	0.858 ± 0.031	0.949 ± 0.026	0.957 ± 0.029	0.99 ± 0.015
UniProt O95782|O95782-2	0.994 ± 0.03	0.953 ± 0.058	1.07 ± 0.046	1.09 ± 0.044	1.13 ± 0.021	1.13 ± 0.056
SUB1 (UniProt P53999)	0.923 ± 0.049	1 ± 0.19	0.916 ± 0.088	1 ± 0.089	0.997 ± 0.043	1.02 ± 0.11
UniProt P26038|V9GZ54	0.967 ± 0.13	1.06 ± 0.14	0.988 ± 0.13	0.916 ± 0.088	0.935 ± 0.012	0.936 ± 0.067

Target	NP40-soluble protein abundance (concentration: 1mM)	NP40-soluble protein abundance (concentration: 2mM)	NP40-soluble protein abundance (concentration: 4mM)	NP40-soluble protein abundance (concentration: 6mM)	NP40-soluble protein abundance (concentration: 8mM)	NP40-soluble protein abundance (concentration: 10mM)
HSPA14 (UniProt Q0VDF9)	1.01 ± 0.046	0.998 ± 0.032	1.01 ± 0.034	1.012 ± 0.0091	1.03 ± 0.059	1.02 ± 0.049
FBL (UniProt P22087)	1.02 ± 0.046	1.027 ± 0.003	1.1 ± 0.051	1.22 ± 0.092	1.37 ± 0.12	1.48 ± 0.25
IGHMBP2 (UniProt P38935)	1.17 ± 0.014	1.16 ± 0.05	1.22 ± 0.083	1.26 ± 0.086	1.33 ± 0.06	1.42 ± 0.12
UniProt P15170-2|P15170-3|H3BSV8	0.993 ± 0.025	0.955 ± 0.035	0.96 ± 0.01	0.995 ± 0.012	0.964 ± 0.014	0.968 ± 0.043
GLRX3 (UniProt O76003)	1.04 ± 0.026	1.02 ± 0.011	0.99 ± 0.027	0.9932 ± 0.0036	0.989 ± 0.031	0.976 ± 0.055
UniProt P41227|P41227-2	1.02 ± 0.036	1.07 ± 0.06	1.09 ± 0.03	1.15 ± 0.081	1.12 ± 0.052	1.18 ± 0.039
UniProt O95104|O95104-3|O95104-2	1.1 ± 0.033	1.22 ± 0.083	1.26 ± 0.039	1.34 ± 0.14	1.39 ± 0.071	1.46 ± 0.063
USP4 (UniProt Q13107)	1 ± 0.018	0.967 ± 0.044	1 ± 0.046	0.97 ± 0.042	0.975 ± 0.039	0.942 ± 0.038
ALDH4A1 (UniProt P30038)	0.99 ± 0.028	1.02 ± 0.016	0.977 ± 0.033	0.975 ± 0.023	0.938 ± 0.013	0.954 ± 0.02
UniProt P62701	0.95 ± 0.063	0.87 ± 0.091	0.879 ± 0.11	0.873 ± 0.065	0.821 ± 0.071	0.851 ± 0.13
NUDT2 (UniProt P50583)	0.9311 ± 0.0079	0.909 ± 0.027	1.56 ± 0.26	1.22 ± 0.17	1.49 ± 0.23	1.14 ± 0.14
SFPQ (UniProt P23246)	1.15 ± 0.054	1.25 ± 0.076	1.41 ± 0.12	1.68 ± 0.26	1.75 ± 0.28	2.02 ± 0.41
USP8 (UniProt P40818)	1.036 ± 0.0058	1.05 ± 0.033	1.048 ± 0.0058	0.997 ± 0.015	0.996 ± 0.042	1.01 ± 0.033
UniProt Q01082|Q01082-3	1.05 ± 0.028	1.08 ± 0.035	1.05 ± 0.019	1.08 ± 0.06	1.05 ± 0.032	1.09 ± 0.056
UniProt P48047	0.907 ± 0.042	0.912 ± 0.041	0.896 ± 0.051	0.96 ± 0.087	0.974 ± 0.045	0.938 ± 0.1
UniProt Q01085-2	0.997 ± 0.044	0.976 ± 0.057	0.992 ± 0.029	0.957 ± 0.037	0.9409 ± 0.0074	0.952 ± 0.032
HIST1H1E (UniProt P10412)	1.04 ± 0.06	1.15 ± 0.09	1.12 ± 0.05	1.25 ± 0.15	1.24 ± 0.23	1.56 ± 0.14
RBM5 (UniProt P52756)	1.05 ± 0.026	1.072 ± 0.0062	1.09 ± 0.038	1.06 ± 0.071	1.06 ± 0.061	1.1 ± 0.071
UniProt Q13163|Q13163-2|Q13163-3|Q13163-4	0.968 ± 0.026	1.01 ± 0.041	1.02 ± 0.057	0.958 ± 0.049	0.933 ± 0.019	0.941 ± 0.022
UniProt P33981|P33981-2	1.04 ± 0.027	1.021 ± 0.0069	1.05 ± 0.033	1.018 ± 0.01	1.02 ± 0.034	1.03 ± 0.036
PAK1 (UniProt Q13153)	0.989 ± 0.035	1.05 ± 0.046	0.989 ± 0.036	0.981 ± 0.013	0.926 ± 0.032	0.975 ± 0.041
DBT (UniProt P11182)	0.977 ± 0.14	1.01 ± 0.12	1.01 ± 0.15	0.999 ± 0.2	0.971 ± 0.14	1.03 ± 0.19
HSD17B4 (UniProt P51659)	1.01 ± 0.034	0.967 ± 0.026	1.04 ± 0.041	1.09 ± 0.058	1.12 ± 0.033	1.1 ± 0.034
UniProt P49750-3|P49750-4	1.07 ± 0.027	1.17 ± 0.077	1.17 ± 0.015	1.23 ± 0.065	1.25 ± 0.07	1.35 ± 0.085
STAMBP (UniProt O95630)	1.02 ± 0.02	0.993 ± 0.012	0.995 ± 0.03	0.984 ± 0.018	0.964 ± 0.033	0.948 ± 0.06
